Results from PubChem BioAssay (NCATS).
Results filed as inconclusive are left out. Activity calls are given as the source filed them. Unless noted, the call rests on the fitted dose curve.

How the values were obtained:
[1] = molecular target: Nuclear receptor subfamily 1 group I member 2 (Homo sapiens) (UniProt O75469); experiment: Dual reporter qHTS for agonist of Pregnane X Receptor (hPXR) against the NCATS DSHEA and TCM libraries: Luminescence readout (AID 1920059; active means well fitted activation curve with a large enough effect; further: 0% is about no effect); settings: hPXR dual reporter cells, luciferase luminescence agonist; series mostly up to 40 µM
In short: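 hPXR-Luc HepG2 cells, 2000/well in 5% charcoal-stripped FBS medium, attached 5 h, then exposed 24 h at 37C to compounds. Viability by CellTiter-Fluor, then luciferase luminescence with ONE-Glo.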

[2] = qHTS drug screen for cell cycle checkpoint inhibitors in PARPi-resistant BRCA-mutant ovarian cancer cell lines. (AID 1963452); settings: PEO1/OlaR viability, CellTiter-Glo luminescence, 96 h; for Z-AUC: stronger effect = lower value; further: potency means the concentration at half of the fitted maximal effect
In short: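 PEO1, PEO4 and PEO1/OlaR ovarian cancer cells, 600 per well, exposed 96 h at 37C to a dilution series. Viability read by CellTiter-Glo luminescence, normalized to DMSO and empty wells; activity summarized as Z-AUC.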

[3] = measured here: PEO1 parental Z-AUC

Sequence of Nuclear receptor subfamily 1 group I member 2 (Homo sapiens) (O75469 whole entry, looked up): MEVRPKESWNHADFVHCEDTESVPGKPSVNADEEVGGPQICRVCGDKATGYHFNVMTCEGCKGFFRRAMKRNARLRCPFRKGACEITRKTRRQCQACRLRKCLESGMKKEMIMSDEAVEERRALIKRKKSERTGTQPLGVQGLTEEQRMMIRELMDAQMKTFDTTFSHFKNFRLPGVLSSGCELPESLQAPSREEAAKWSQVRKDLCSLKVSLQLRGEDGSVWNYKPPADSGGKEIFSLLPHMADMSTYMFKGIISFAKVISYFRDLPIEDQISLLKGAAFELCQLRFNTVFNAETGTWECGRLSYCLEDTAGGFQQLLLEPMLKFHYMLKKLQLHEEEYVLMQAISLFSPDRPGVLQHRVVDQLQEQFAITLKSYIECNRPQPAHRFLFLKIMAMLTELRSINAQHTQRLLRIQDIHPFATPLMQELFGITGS

SMILES: COc1ccc(C(C)=O)c(O)c1
- outcome [1]: inactive

SMILES: O=C1c2c(O)cccc2[C@@H]([C@@H]2O[C@H](CO)[C@@H](O)[C@H](O)[C@H]2O)c2cc(CO)cc(O)c21
- outcome [1]: inactive

SMILES: C[C@H](NC(=O)[C@@H](O)c1cc(F)cc(F)c1)C(=O)N[C@@H]1C(=O)N(C)c2ccccc2-c2ccccc21
- Z-AUC [2]: 0.549 (inactive)
- Z-AUC [2, 3]: 0.437
- Z-AUC ([2]; measured here: PEO4 Z-AUC): 0.274

SMILES: c1ccc(CNc2nc(NCc3ccccc3)c3ccccc3n2)cc1
- Z-AUC [2]: 0.198 (inactive)
- Z-AUC [2, 3]: -0.502
- Z-AUC ([2]; measured here: PEO4 Z-AUC): -0.739

SMILES: O=C1CSC(=O)N1C(CCc1ccncc1)COc1ccc(-c2cccc([N+](=O)[O-])c2)cc1 (configuration not stated)
- Z-AUC [2]: 0.623 (inactive)
- Z-AUC [2, 3]: -0.739
- Z-AUC ([2]; measured here: PEO4 Z-AUC): 0.104

SMILES: Cc1cc(C(=O)NOCCO)c(Nc2ccc(I)cc2F)n(C)c1=O
- Z-AUC [2]: -0.774 (inactive)
- Z-AUC [2, 3]: -1.14
- Z-AUC ([2]; measured here: PEO4 Z-AUC): -0.82

SMILES: O=S(=O)(O)CCSSCCS(=O)(=O)O
- Z-AUC [2]: -0.0996 (inactive)
- Z-AUC [2, 3]: 0.123
- Z-AUC ([2]; measured here: PEO4 Z-AUC): 0.876

SMILES: O=C(Nc1nnc(-c2ccco2)o1)c1cc(-c2ccccc2)nc2ccccc12
- Z-AUC [2]: 1.38 (inactive)
- Z-AUC [2, 3]: 0.606
- Z-AUC ([2]; measured here: PEO4 Z-AUC): 0.601

SMILES: COc1cc(C)c(Sc2cnc(NC(=O)c3ccc(CNC(C)C(C)(C)C)cc3)s2)cc1C(=O)N1CCN(C(C)=O)CC1 (configuration not stated)
- Z-AUC [2]: -0.0176 (inactive)
- Z-AUC [2, 3]: -0.233
- Z-AUC ([2]; measured here: PEO4 Z-AUC): -0.809

SMILES: CCc1ccc(C(=O)Nc2cc(CN3CCN(C)CC3)cc(C(F)(F)F)c2)cc1C#Cc1cnc2ccnn2c1
- Z-AUC [2]: -0.668 (inactive)
- Z-AUC [2, 3]: -1.24
- Z-AUC ([2]; measured here: PEO4 Z-AUC): -0.914

SMILES: C[C@@H]1C(=O)O[C@H]2CC34[C@H]5C[C@@H](C(C)(C)C)C36[C@H](OC(=O)[C@@H]6O)O[C@@]4(C(=O)O5)[C@]21O (some centres not stated)
- Z-AUC [2]: 0.793 (inactive)
- Z-AUC [2, 3]: 0.5
- Z-AUC ([2]; measured here: PEO4 Z-AUC): 0.284

SMILES: c1cc(N[C@@H]2CCNC2)nc(-c2cnc3ccc(-c4cn[nH]c4)cn23)c1
- Z-AUC [2]: -1.39 (inactive)
- Z-AUC [2, 3]: -0.698
- Z-AUC ([2]; measured here: PEO4 Z-AUC): -0.866

SMILES: Nc1ccc(C(=O)Nc2cccc(-c3nc(N4CCOCC4)c4oc5ncccc5c4n3)c2)cn1
- Z-AUC [2]: 0.0788 (inactive)
- Z-AUC [2, 3]: -0.164
- Z-AUC ([2]; measured here: PEO4 Z-AUC): 0.731

SMILES: CC(C)(C)c1nc2c3cc[nH]c(=O)c3c3cc(F)ccc3c2[nH]1
- Z-AUC [2]: -0.0239 (inactive)
- Z-AUC [2, 3]: 0.604
- Z-AUC ([2]; measured here: PEO4 Z-AUC): 0.212

SMILES: Cn1c(Nc2ccc(C(F)(F)F)cc2)nc2cc(Oc3ccnc(-c4ncc(C(F)(F)F)[nH]4)c3)ccc21
- Z-AUC [2]: -0.152 (inactive)
- Z-AUC [2, 3]: -0.11
- Z-AUC ([2]; measured here: PEO4 Z-AUC): -1.19

SMILES: Cn1cnc2c(F)c(Nc3ccc(Br)cc3F)c(C(=O)NOCCO)cc21
- Z-AUC [2]: -0.612 (inactive)
- Z-AUC [2, 3]: -0.742
- Z-AUC ([2]; measured here: PEO4 Z-AUC): -0.428

SMILES: CCS(=O)(=O)Nc1ccc2[nH]c(O)c(C(=Nc3ccc(CN4CCCCC4)cc3)c3ccccc3)c2c1
- Z-AUC [2]: -1.37 (inactive)
- Z-AUC [2, 3]: -1.2
- Z-AUC ([2]; measured here: PEO4 Z-AUC): -1.32

SMILES: COC(=O)C1C2CC3c4[nH]c5cc(OC)ccc5c4CCN3CC2CC(OC(=O)c2cc(OC)c(OC)c(OC)c2)C1OC (configuration not stated)
- Z-AUC [2]: 1.42 (inactive)
- Z-AUC [2, 3]: 0.441
- Z-AUC ([2]; measured here: PEO4 Z-AUC): 0.416

SMILES: COc1cc(C(C)C)c(Oc2cnc(NC(CO)CO)nc2N)cc1I
- Z-AUC [2]: 0.743 (inactive)
- Z-AUC [2, 3]: 1.44
- Z-AUC ([2]; measured here: PEO4 Z-AUC): 1.02

SMILES: O=C(Nc1cccc(Nc2ncc(Br)c(NCCc3cnc[nH]3)n2)c1)N1CCCC1
- Z-AUC [2]: -0.432 (inactive)
- Z-AUC [2, 3]: -0.127
- Z-AUC ([2]; measured here: PEO4 Z-AUC): -0.522

SMILES: CC(N[C@H]1CCCC[C@H]1NC(=O)c1ccc(Cl)cc1)c1cccc2ccccc12 (some centres not stated)
- Z-AUC [2]: 0.148 (inactive)
- Z-AUC [2, 3]: 0.0458
- Z-AUC ([2]; measured here: PEO4 Z-AUC): 0.472

SMILES: CCc1c(O)cc(O)c(C(=O)c2ccc(OCCN3CCOCC3)c(OC)c2)c1CC(=O)N(CCOC)CCOC
- Z-AUC [2]: -0.361 (inactive)
- Z-AUC [2, 3]: -0.538
- Z-AUC ([2]; measured here: PEO4 Z-AUC): 0.145

SMILES: COc1cc(C[C@@H](CO)[C@H](CO)Cc2ccc(O)c(OC)c2)ccc1O
- Z-AUC [2]: 0.833 (inactive)
- Z-AUC [2, 3]: 0.526
- Z-AUC ([2]; measured here: PEO4 Z-AUC): 0.516

SMILES: CCCCCCCCc1ccc(CCC(N)(CO)CO)cc1
- Z-AUC [2]: -0.00924 (inactive)
- Z-AUC [2, 3]: -0.111
- Z-AUC ([2]; measured here: PEO4 Z-AUC): 0.091

SMILES: N#Cc1c(C2CCNCC2)cc(-c2c(O)cccc2OCC2CC2)nc1N
- Z-AUC [2]: 0.339 (inactive)
- Z-AUC [2, 3]: 0.598
- Z-AUC ([2]; measured here: PEO4 Z-AUC): 0.733

SMILES: OCCNC1CCCc2c1[nH]c1ccc(-c3ccccc3)cc21 (configuration not stated)
- Z-AUC [2]: -0.486 (inactive)
- Z-AUC [2, 3]: -0.384
- Z-AUC ([2]; measured here: PEO4 Z-AUC): 0.0631

SMILES: C[N+](C)([O-])CCNc1ccc(NCC[N+](C)(C)[O-])c2c1C(=O)c1c(O)ccc(O)c1C2=O
- Z-AUC [2]: 0.909 (inactive)
- Z-AUC [2, 3]: -0.431
- Z-AUC ([2]; measured here: PEO4 Z-AUC): 0.857

SMILES: CCNC(=O)c1cc2c(-c3cc(OCCN4CCCC4)c(Cl)cc3Cl)nc(N)nc2s1
- Z-AUC [2]: -0.792 (inactive)
- Z-AUC [2, 3]: -0.714
- Z-AUC ([2]; measured here: PEO4 Z-AUC): -0.886

SMILES: CC(C)NC[C@@H](C(=O)N1CCN(c2ncnc3c2[C@H](C)C[C@H]3O)CC1)c1ccc(Cl)cc1
- Z-AUC [2]: 1.25 (inactive)
- Z-AUC [2, 3]: 1.5
- Z-AUC ([2]; measured here: PEO4 Z-AUC): 1.13

SMILES: CC(O)(C#Cc1ccc2c(c1)N(c1nc(N)ncc1Cl)CC2)c1nccs1 (configuration not stated)
- Z-AUC [2]: -0.29 (inactive)
- Z-AUC [2, 3]: -0.463
- Z-AUC ([2]; measured here: PEO4 Z-AUC): -0.647

SMILES: CC(C)c1cnn2c(NCc3ccccc3)cc(NCCCCCCN)nc12
- Z-AUC [2]: 1.27 (inactive)
- Z-AUC [2, 3]: 1.33
- Z-AUC ([2]; measured here: PEO4 Z-AUC): 1.15

SMILES: CCN(CC)Cc1ccc2cc(COC(=O)Nc3ccc(C(=O)NO)cc3)ccc2c1
- Potency [2]: 0.977 µM (active)
- Z-AUC [2, 3]: -1.11
- Z-AUC ([2]; measured here: PEO4 Z-AUC): -1.29

SMILES: c1cncc(CN2CCC(n3ncc4c(N5CCOCC5)nc(-c5ccc6[nH]ccc6c5)nc43)CC2)c1
- Z-AUC [2]: -0.587 (inactive)
- Z-AUC [2, 3]: -0.0764
- Z-AUC ([2]; measured here: PEO4 Z-AUC): -0.549

SMILES: CCOC(=O)[C@@H](N)Cc1ccc(-c2cc(O[C@H](c3ccc(Cl)cc3-n3ccc(C)n3)C(F)(F)F)nc(N)n2)cc1
- Z-AUC [2]: -0.389 (inactive)
- Z-AUC [2, 3]: -0.62
- Z-AUC ([2]; measured here: PEO4 Z-AUC): -0.32

SMILES: C[C@](Cc1c[nH]c2ccccc12)(NC(=O)OC1C2CC3CC(C2)CC1C3)C(=O)NC[C@H](NC(=O)CCC(=O)O)c1ccccc1 (some centres not stated)
- Z-AUC [2]: -0.246 (inactive)
- Z-AUC [2, 3]: -0.184
- Z-AUC ([2]; measured here: PEO4 Z-AUC): -0.0323

SMILES: c1coc(CNc2ncnc3nc[nH]c23)c1
- Z-AUC [2]: 0.877 (inactive)
- Z-AUC [2, 3]: 0.956
- Z-AUC ([2]; measured here: PEO4 Z-AUC): 1.1

SMILES: CC1=C(C(=O)Nc2cc3cn[nH]c3cc2F)C(c2ccc(Cl)cc2F)N=C(c2ccnc(Cl)c2)N1 (configuration not stated)
- Z-AUC [2]: 0.0424 (inactive)
- Z-AUC [2, 3]: 0.693
- Z-AUC ([2]; measured here: PEO4 Z-AUC): 0.963
